Compound activity deposited in PubChem by National Center for Advancing Translational Sciences (NCATS).
HttQ103 aggreg – qHTS Multiplex Assay to Identify Dual Action Probes in a Cell Model of Huntington: Aggregate Formation (GFP); PC12 HttQ103-GFP aggregates, Acumen cytometry, 40 h; Potency, µM (top dose mostly 46.1 µM), for inactives: at the highest dose activity change, negative = inhibition, actives largely listed as inhibitors; 220,000 tested, 1.1% active; AID 1688, 2009; also: % is scaled to controls: 0 for no effect and ±100 for the full control effect; nearly all actives have a fitted effect of over 60% in size
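PC12/HTTQ103-GFP, ecdysone-inducible; teb 100 nM; cpd qHTS titration; GFP aggregates read on laser cytometer, Ex 488/Em 500-530 nm.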
Lamin A splicing – qHTS Assay for Modulators of Lamin A Splicing; HeLa LMNA splicing GFP/RFP minigene ratio, 48 h; Potency, µM (doses to about 46.1 µM), without a hit: at the highest dose ratio change, negative = inhibition, most hits filed as inhibitors; 200,000 tested, 0.01% active; active = well fitted inhibition curve with a large enough effect in the signal ratio, with a control signal flat, not every such curve was filed as active; inconclusive = small, poorly fitted or top-dose-only effect, or effect the other way, or a change in a side signal; the % refers to the signal ratio; also: % is scaled to controls: 0 for no effect and ±100 for the full control effect
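S3 HeLa cells stably expressing lamin A-EGFP splicing minigene plus DsRed2, 600 cells/well, 48 h compound exposure at 37C. Laser-scanning cytometry; analysed as GFP (500-530 nm)/RFP (575-640 nm) total intensity ratio; 0.5% DMSO vehicle.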
HPGD inh – qHTS Assay for Inhibitors of HPGD (15-Hydroxyprostaglandin Dehydrogenase). 15-hydroxyprostaglandin dehydrogenase [NAD(+)] (Homo sapiens), P15428. purified HPGD, NADH fluorescence kinetic, PGE2 substrate. Potency, µM, without a hit: at the top dose activity change, negative = inhibition, most hits filed as inhibitors. 150,000 tested, 4.3% active. AID 894, 2007; active = well fitted inhibition curve with a large enough effect, not every such curve was filed as active; inconclusive = small, poorly fitted or top-dose-only effect, or another doubt; inactive = no such curve, though single readings can be large or run the other way; also: % is scaled to controls: 0 for no effect and ±100 for the full control effect
Target sequence (P15428 whole entry, looked up): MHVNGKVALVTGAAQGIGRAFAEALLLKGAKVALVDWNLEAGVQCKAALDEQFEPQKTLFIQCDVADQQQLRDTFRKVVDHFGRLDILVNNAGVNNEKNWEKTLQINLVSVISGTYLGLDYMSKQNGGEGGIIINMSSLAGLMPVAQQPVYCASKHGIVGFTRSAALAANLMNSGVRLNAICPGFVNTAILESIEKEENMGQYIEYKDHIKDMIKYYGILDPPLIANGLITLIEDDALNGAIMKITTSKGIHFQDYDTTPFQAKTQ
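NADH formation kinetics: reaction with 30 uM PGE2 and 1 mM NAD+ (final), 20 nM enzyme, Tris-HCl pH 8 with Tween 20, after 15 min compound preincubation at room temperature. Fluorescence change, last versus first of five reads.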
ALDH1A1 block – qHTS Assay for Inhibitors of Aldehyde Dehydrogenase 1 (ALDH1A1). Aldehyde dehydrogenase 1A1 (Homo sapiens), P00352. Purified ALDH1A1, NADH fluorescence, propionaldehyde substrate. Potency, µM (doses to about 75.3 µM), without a hit: at the top dose activity, negative = inhibition, most hits filed as inhibitors. 220,000 tested, 7.3% active. AID 1030, 2008; active = well fitted inhibition curve with a large enough effect, not every such curve was filed as active; inconclusive = small, poorly fitted or top-dose-only effect, or another doubt; inactive = no such curve, though single readings can be large or run the other way;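 also: plate controls were no enzyme wells and a reference inhibitor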
Target sequence (P00352 whole entry, looked up): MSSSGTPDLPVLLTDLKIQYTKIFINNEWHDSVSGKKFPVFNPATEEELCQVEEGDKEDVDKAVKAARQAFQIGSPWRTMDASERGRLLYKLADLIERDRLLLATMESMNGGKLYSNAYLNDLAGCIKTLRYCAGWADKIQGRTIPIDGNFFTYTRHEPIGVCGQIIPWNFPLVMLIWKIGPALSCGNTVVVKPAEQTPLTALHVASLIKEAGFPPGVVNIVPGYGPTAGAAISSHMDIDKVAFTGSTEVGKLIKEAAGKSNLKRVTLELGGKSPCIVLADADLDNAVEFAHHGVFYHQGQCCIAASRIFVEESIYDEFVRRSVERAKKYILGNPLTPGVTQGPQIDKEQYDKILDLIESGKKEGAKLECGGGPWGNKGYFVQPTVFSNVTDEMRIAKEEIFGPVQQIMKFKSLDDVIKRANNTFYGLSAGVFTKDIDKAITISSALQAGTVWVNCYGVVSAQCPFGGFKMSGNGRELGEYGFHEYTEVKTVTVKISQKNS
HTT cytoprotect – qHTS Multiplex Assay to Identify Dual Action Probes in a Cell Model of Huntington: Cytoprotection (ATP) | Potency, µM (highest dose often 56.4 µM), for inactives: cytoprotection (ATP increase), hits mostly activators | 230,000 tested, 0.14% active | AID 1471, 2008 | PC12 HTT-Q103 induced, cytoprotection, ATP luminescence, 40 h; also: % of control where 0% means no effect; nearly all actives have a fitted effect of over 45% in size
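PC12 cells with ecdysone-inducible HTT exon 1 Q103-GFP, induced with 100 nM tebufenozide and co-treated with library compounds in a dose series (1536-well, 1500 cells/well). Cytoprotection read as ATP content by ATPlite luminescence.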
Luc counter – Counterscreen for Luciferase (Kinase-Glo TM) Inhibition; Luciferin 4-monooxygenase (Photuris pensylvanica), Q27757; Kinase-Glo luciferase, ATP luminescence, 8 min; Potency, µM (doses to about 38.3 µM), for the others: at the top dose activity change, negative = inhibition, actives largely listed as inhibitors; 200,000 tested, 0.28% active; AID 1379, 2008; also: % is scaled to controls: 0 for no effect and ±100 for the full control effect; nearly all actives have a fitted effect of over 60% in size
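Compounds were added to a substrate mix at pH 7.2 (50 mM imidazole, 10 uM ATP, within the enzyme's linear range), followed by Kinase-Glo detection reagent; luminescence was measured after 8 minutes at ambient temperature.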
The depositor's hits bear a star; ? = inconclusive; . = no result shown; [ ] = another dose, or the depositor's remark. Shown are actives, neighbours in structure and some others; about 9% of the full set was active somewhere. Unless noted, calls follow the shape of the dose curve; as a rule, active = well fitted curve in the direction sought with a large enough effect; inconclusive = small, poorly fitted or top-dose-only effect, or another doubt; inactive = no such curve, though single readings can be large; an effect the other way counts as inactive or inconclusive. Potency is read from the fitted curve at half-maximal effect.

SMILES	HttQ103 aggreg	Lamin A splicing	HPGD inh	ALDH1A1 block	HTT cytoprotect	Luc counter
CN(c1ccc(Cl)cc1)c1cc(=O)n(C)c2ccccc12	-3%	?	7.9µM*	10%	-36%	-1%
O=C(CSc1ccccc1)N1CCN(C(=O)c2ccco2)CC1	-12%	28%[46 µM]	.	?	8%	1%
COc1ccc2c(c1)C(=O)[C@@H](OC(=O)N[C@H]1CCCc3ccccc31)[C@H](c1ccc(OC)c(Br)c1)O2	.	.	-9%	13µM*	-14%	-1%
COC(=O)c1ccccc1NC(=O)COC(=O)c1ccccc1N=Nc1ccc(N(C)C)cc1	6.3µM*	?	-15%	-6%	-43%[10 µM]	-2%
O=C1CC(N2CCC(c3nc4ccccc4o3)CC2)C(=O)N1Cc1cccs1 (configuration not stated)	24%	-9%	3%	?	1%	6%
COc1cccc(OC)c1C(=O)NC(=S)Nc1ccc2c(c1)Cc1ccccc1-2	-1%	3%	-17%	10µM*	1%	-4%
Cc1cccc(C(=O)NCc2ccc(S(N)(=O)=O)cc2)c1[N+](=O)[O-]	13%	-7%	-10%	-4%	-5%[10 µM]	2%
Cc1cc(C)n(CCc2nc(-c3ccco3)cs2)n1	7%	6%	?	7.1µM*	-5%	-3%
COc1cc(CN2CCNC(=O)C2CC(=O)NCCC2=CCCCC2)cc(OC)c1 (configuration not stated)	-4%[9.22 µM]	?	.	20µM*	11%[10 µM]	2%
C=CCn1c(SCC(=O)c2ccc(Cl)cc2)nnc1-c1ccc2c(c1)OCO2	1%	?	8.9µM*	?	.	-2%
CCOC(=O)c1c(C)[nH]sc1=S	12%	3%	?	?	-13%	5%
Cc1cnn(-c2ccc3nnc(-c4ccc(Br)cc4)n3n2)c1	?	-3%	?	5%	-4%	0%
Fc1ccccc1NC(=S)N(CCCN1CCOCC1)Cc1cccnc1	1%	.	.	7%	-34%	1%
O=C(CCl)Nc1ccc(Oc2cnc3ccccc3n2)cc1	?	?	-16%	0.11µM*	-47%	-3%
COCCCNC(=O)CCSc1ccc(C)cc1	-13%	5%	-23%	3%	.	-4%
S=c1[nH]nc(-c2ccccn2)n1/N=C/c1cccc2ccccc12	10%	-4%	3.5µM*	?	-2%[10 µM]	-5%
Cc1cc(C)c2c(=O)n(CC(=O)NCCCN3CCN(c4ccccc4F)CC3)sc2n1	?	-9%	?	3.5µM*	-9%[10 µM]	11µM*
CN(C)S(=O)(=O)c1ccc(C(=O)OCC(=O)Nc2sc3c(c2C#N)CCCCC3)cc1	0%	3%	-4%	-15%	-1%[10 µM]	0%
C=CCOC(=O)C1=C(C)N=C2SCCC(=O)N2C1c1ccc(OC(=O)c2ccco2)cc1 (configuration not stated)	-20%	2%	-24%	20µM*	-14%	-2%
CC(C)(C)C(=O)[C@@H]1[C@@H]2C(=O)N(Cc3ccccc3)C(=O)[C@@H]2[C@H]2c3ccccc3C=CN12	9%[9.22 µM]	?	-15%	?	1%	-1%
COc1cc2c(cc1NC(=O)CSc1nnc(Cc3cccs3)n1Cc1ccco1)oc1ccccc12	-11%	-3%	-30%	5µM*	-54%	0%
Oc1c(N=NC(=S)Nc2ccccc2F)c2ccccc2n1Cc1ccccc1F	-31%	.	.	20µM*	-19%	.
Cc1ccc(N2C(=O)[C@@H]3[C@H](C2=O)C2c4ccccc4C=NN2[C@@H]3C(=O)c2ccc(Cl)cc2)cc1 (some centres not stated)	17%	8%	-26%	-13%	21%[10 µM]	1%
Cc1ccc(C)c(N2CCN(C(=O)c3ccccc3Br)CC2)c1	-2%	-3%	-5%	3%	0%[10 µM]	1%
O=C(CN1CC(c2ccccc2)CC1=O)N/N=C/c1cc(Br)ccc1O (configuration not stated)	?	?	?	25µM*	-7%[10 µM]	3%
SMILES	HttQ103 aggreg	Lamin A splicing	HPGD inh	ALDH1A1 block	HTT cytoprotect	Luc counter
COc1ccc(-c2cnnc(N/N=C/c3ccc(O)c(O)c3)n2)cc1	11µM*	?	-19%	-11%	-59%[10 µM]	-8%
COc1ccccc1CNC(=O)/C=C/c1ccc(Br)o1	-12%	.	.	13µM*	-28%	-1%
COc1cccc(N2CCN(CC(=O)c3c[nH]c4ccc(OC)cc34)CC2C)c1 (configuration not stated)	35µM*	3%	?	?	-18%[0.074 µM]	-4%
O=C(O)c1cc([N+](=O)[O-])cc2c1nnn2O	9%	-6%[46 µM]	.	7%	-35%	-29%
CC(C)(C)N(Cc1cc2ccccc2[nH]c1=O)C(=O)c1cccc([N+](=O)[O-])c1	-8%[9.22 µM]	.	.	.	16%[10 µM]	.
O=C(CSc1nc2ccc(NC(=O)CSc3nnnn3Cc3ccccc3)cc2s1)Nc1ccccc1	10%	-5%	?	13µM*	11%[10 µM]	2%
N#Cc1c(/N=C/c2cccnc2)sc2c1CCCC2	-14%[9.22 µM]	.	.	.	37%[10 µM]	.
Cc1cccc(C2(c3cccc(C)c3)CC2C(=O)NCC2CCCO2)c1 (configuration not stated)	5%	7%	-8%	14%	13%[10 µM]	3%
COc1ccccc1CN1C[C@@H]2C[C@@H](c3ccccc3C)N3CCC[C@@]23C1=O	-5%	.	.	-12%	-7%	3%
CCOc1ccccc1NC(=O)CSc1nnnn1-c1ccccc1	-8%	-1%	-18%	16µM*	-4%	4%
O=C(Nc1ccc(N2CCOCC2)c(C(=O)O)c1)c1ccc(Br)cc1	.	-9%[46 µM]	.	.	.	.
COc1ccc(/C=N/Nc2nc(NCc3ccco3)nc(Nc3ccc(OC)cc3)n2)cc1	9%	-5%	-27%	11µM*	3%[10 µM]	-1%
Cc1ccc(S(=O)(=O)Oc2ccc(/C=N/NC(=O)c3nn(C)cc3Cl)cc2)cc1	9%	-4%	-28%	?	7%[10 µM]	-1%
Cc1ccc(OCC(=O)NC(=S)Nc2ccc3c4c(cccc24)CC3)cc1	?	-7%	-12%	10µM*	.	0%
O=C(CCC(=O)Nc1ccc(F)cc1)N/N=C/c1c[nH]c2ccccc12	7%	1%[46 µM]	.	6%	-31%	-3%
COC(=O)c1cn(C(=O)c2ccc(C)cc2)c2ccccc12	-13%[9.22 µM]	.	.	2%	-13%[10 µM]	-6%
